Inhibition data for seven compounds are collected here from ChEMBL document CHEMBL1961873, “Compounds: GSK PKIS; Assays: Nanosyn kinase panel” (2012).

The target in assay [1] is Mitogen-activated protein kinase kinase kinase kinase 4 (Homo sapiens) (UniProt O95819). The following applies: at 1 µM.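 Further: reported figure is an averaged inhibition value.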
For assay [2], the target named is Dual specificity mitogen-activated protein kinase kinase 1 (Homo sapiens) (UniProt Q02750). The following applies: at 0.1 µM.
For assay [3] the target is unchanged. The following applies: at 1 µM.
Assay [4] concerns the target Misshapen-like kinase 1 (Homo sapiens) (UniProt Q8N4C8). The following applies: at 0.1 µM.
For assay [5] the target is unchanged. The following applies: at 1 µM.
Assay [6] addresses T1, Serine/threonine-protein kinase 4 (Homo sapiens) (UniProt Q13043).
T1 sequence (whole entry): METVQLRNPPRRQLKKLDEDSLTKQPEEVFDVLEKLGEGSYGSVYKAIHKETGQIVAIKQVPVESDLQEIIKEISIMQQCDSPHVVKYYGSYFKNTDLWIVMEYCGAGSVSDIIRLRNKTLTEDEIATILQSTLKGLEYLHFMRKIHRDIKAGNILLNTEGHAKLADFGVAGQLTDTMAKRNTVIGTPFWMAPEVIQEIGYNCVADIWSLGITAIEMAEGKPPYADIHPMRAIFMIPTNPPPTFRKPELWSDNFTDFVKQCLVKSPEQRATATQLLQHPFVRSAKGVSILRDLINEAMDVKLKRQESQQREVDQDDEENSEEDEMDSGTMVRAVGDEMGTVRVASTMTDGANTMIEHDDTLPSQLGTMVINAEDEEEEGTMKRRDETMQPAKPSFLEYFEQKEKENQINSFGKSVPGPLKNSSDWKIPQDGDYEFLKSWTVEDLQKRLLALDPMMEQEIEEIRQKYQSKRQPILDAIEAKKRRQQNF
The following applies: at 0.1 µM.

Assay [7] addresses T1, Serine/threonine-protein kinase 4 (Homo sapiens). The following applies: at 1 µM.
Assay [8] has as its target T2, Serine/threonine-protein kinase 3 (Homo sapiens) (UniProt Q13188).
T2 sequence (whole entry): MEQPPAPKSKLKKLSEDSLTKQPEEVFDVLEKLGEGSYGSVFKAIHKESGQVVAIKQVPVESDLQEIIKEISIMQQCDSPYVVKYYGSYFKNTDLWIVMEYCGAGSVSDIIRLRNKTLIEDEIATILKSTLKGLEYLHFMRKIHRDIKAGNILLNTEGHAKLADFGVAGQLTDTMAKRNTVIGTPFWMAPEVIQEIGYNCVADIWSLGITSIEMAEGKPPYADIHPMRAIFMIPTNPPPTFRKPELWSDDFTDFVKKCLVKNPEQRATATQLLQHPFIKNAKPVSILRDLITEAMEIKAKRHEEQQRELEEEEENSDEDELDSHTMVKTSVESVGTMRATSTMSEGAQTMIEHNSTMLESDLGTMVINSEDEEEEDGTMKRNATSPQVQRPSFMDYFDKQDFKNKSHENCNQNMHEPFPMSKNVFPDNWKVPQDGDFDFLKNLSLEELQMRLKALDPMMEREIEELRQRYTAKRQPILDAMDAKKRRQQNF
The following applies: at 0.1 µM.

Assay [9] concerns the target T2, Serine/threonine-protein kinase 3 (Homo sapiens). The following applies: at 1 µM.
Assay [10] has as its target Serine/threonine-protein kinase 26 (Homo sapiens) (UniProt Q9P289). The following applies: at 0.1 µM.
For assay [11] the target is unchanged. The following applies: at 1 µM.
In assay [12] the target is Serine/threonine-protein kinase PAK 1 (Homo sapiens) (UniProt Q13153). The following applies: at 0.1 µM.
The target is the same in assay [13]. The following applies: at 1 µM.
Assay [14] addresses Serine/threonine-protein kinase PAK 2 (Homo sapiens) (UniProt Q13177). The following applies: at 0.1 µM.
Assay [15] has the same target. The following applies: at 1 µM.
Assay [16] has as its target Serine/threonine-protein kinase PAK 3 (Homo sapiens) (UniProt O75914). The following applies: at 0.1 µM.
Assay [17] has the same target. The following applies: at 1 µM.
Assay [18] addresses Serine/threonine-protein kinase PAK 5 (Homo sapiens) (UniProt Q9P286). The following applies: at 0.1 µM.
Assay [19] has the same target. The following applies: at 1 µM.
Assay [20] has as its target Serine/threonine-protein kinase PAK 6 (Homo sapiens) (UniProt Q9NQU5). The following applies: at 0.1 µM.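 Further: mean PAK6 inhibition reported from the GSK PKIS screen.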

Chain of Serine/threonine-protein kinase PAK 2 (Homo sapiens) (Q13177 whole entry): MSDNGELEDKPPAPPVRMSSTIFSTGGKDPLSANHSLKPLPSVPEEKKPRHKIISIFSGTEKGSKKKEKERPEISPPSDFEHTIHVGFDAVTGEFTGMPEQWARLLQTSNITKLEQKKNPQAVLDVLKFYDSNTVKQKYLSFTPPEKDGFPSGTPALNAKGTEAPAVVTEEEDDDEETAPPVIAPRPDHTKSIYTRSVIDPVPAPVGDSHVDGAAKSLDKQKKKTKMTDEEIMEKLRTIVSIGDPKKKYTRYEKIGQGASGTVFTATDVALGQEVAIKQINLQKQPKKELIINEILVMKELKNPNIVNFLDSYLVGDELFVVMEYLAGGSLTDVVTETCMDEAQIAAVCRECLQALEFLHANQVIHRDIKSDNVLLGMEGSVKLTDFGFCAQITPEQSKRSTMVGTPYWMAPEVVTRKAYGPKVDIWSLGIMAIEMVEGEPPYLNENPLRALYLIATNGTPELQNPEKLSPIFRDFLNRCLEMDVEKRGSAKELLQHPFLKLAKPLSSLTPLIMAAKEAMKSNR
Chain of Serine/threonine-protein kinase 26 (Homo sapiens) (Q9P289 2-416 limits assumed): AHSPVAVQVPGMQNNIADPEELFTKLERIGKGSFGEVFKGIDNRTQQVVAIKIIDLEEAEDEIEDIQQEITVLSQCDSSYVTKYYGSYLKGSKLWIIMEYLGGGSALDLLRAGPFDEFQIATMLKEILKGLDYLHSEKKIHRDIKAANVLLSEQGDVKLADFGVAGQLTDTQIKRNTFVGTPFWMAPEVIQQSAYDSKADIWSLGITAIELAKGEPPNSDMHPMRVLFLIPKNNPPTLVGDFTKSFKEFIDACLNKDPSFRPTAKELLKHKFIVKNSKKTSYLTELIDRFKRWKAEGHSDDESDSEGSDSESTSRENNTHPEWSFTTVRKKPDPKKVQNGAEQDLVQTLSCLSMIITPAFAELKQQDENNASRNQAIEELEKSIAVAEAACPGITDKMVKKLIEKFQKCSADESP
Chain of Dual specificity mitogen-activated protein kinase kinase 1 (Homo sapiens) (Q02750 whole entry): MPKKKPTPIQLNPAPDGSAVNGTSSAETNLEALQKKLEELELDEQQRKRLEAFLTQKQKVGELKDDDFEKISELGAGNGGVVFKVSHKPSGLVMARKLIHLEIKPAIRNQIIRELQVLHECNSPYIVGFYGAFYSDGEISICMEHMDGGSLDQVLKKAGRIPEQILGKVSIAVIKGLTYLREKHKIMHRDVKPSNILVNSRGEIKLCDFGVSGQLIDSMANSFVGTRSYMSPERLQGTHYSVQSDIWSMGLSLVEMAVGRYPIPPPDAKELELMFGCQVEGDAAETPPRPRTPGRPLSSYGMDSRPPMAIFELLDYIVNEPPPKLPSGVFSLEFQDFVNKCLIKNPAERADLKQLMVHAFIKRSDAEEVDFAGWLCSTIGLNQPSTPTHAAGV
Chain of Misshapen-like kinase 1 (Homo sapiens) (Q8N4C8 whole entry, looked up): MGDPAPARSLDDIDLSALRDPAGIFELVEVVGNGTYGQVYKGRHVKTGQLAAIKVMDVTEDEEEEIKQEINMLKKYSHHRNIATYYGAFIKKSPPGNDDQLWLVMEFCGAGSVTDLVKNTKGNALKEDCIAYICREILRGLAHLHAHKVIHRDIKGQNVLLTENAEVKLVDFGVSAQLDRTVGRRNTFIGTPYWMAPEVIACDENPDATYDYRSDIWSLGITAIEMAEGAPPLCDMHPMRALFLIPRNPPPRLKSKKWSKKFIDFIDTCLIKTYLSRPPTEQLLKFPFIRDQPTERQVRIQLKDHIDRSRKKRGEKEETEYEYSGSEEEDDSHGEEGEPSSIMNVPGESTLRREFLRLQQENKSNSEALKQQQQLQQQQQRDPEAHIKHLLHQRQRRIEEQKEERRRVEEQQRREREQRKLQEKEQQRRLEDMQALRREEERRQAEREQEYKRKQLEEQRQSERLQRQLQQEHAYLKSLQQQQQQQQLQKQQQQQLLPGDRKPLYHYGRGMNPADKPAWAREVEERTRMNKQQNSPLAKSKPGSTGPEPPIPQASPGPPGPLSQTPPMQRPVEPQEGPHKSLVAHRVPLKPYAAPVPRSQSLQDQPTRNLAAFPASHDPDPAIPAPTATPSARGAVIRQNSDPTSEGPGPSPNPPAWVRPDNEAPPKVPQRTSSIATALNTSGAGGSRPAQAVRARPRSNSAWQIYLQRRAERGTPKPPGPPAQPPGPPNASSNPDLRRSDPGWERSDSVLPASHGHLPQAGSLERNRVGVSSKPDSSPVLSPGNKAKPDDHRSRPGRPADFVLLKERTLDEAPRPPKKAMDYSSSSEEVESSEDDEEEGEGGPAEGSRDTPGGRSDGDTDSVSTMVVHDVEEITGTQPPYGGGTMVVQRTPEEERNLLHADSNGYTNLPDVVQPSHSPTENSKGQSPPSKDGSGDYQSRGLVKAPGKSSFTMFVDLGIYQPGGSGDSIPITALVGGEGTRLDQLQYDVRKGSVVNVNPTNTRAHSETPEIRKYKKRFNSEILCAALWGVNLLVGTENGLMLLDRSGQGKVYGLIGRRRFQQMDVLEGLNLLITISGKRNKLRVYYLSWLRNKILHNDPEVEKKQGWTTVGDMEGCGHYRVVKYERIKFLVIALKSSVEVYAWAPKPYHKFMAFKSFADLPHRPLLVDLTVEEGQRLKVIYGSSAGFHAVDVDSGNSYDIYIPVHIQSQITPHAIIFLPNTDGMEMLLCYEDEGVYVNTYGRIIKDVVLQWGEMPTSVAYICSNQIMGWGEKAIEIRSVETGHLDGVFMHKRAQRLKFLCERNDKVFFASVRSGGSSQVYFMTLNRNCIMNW
Chain of Mitogen-activated protein kinase kinase kinase kinase 4 (Homo sapiens) (O95819 2-1239 limits assumed): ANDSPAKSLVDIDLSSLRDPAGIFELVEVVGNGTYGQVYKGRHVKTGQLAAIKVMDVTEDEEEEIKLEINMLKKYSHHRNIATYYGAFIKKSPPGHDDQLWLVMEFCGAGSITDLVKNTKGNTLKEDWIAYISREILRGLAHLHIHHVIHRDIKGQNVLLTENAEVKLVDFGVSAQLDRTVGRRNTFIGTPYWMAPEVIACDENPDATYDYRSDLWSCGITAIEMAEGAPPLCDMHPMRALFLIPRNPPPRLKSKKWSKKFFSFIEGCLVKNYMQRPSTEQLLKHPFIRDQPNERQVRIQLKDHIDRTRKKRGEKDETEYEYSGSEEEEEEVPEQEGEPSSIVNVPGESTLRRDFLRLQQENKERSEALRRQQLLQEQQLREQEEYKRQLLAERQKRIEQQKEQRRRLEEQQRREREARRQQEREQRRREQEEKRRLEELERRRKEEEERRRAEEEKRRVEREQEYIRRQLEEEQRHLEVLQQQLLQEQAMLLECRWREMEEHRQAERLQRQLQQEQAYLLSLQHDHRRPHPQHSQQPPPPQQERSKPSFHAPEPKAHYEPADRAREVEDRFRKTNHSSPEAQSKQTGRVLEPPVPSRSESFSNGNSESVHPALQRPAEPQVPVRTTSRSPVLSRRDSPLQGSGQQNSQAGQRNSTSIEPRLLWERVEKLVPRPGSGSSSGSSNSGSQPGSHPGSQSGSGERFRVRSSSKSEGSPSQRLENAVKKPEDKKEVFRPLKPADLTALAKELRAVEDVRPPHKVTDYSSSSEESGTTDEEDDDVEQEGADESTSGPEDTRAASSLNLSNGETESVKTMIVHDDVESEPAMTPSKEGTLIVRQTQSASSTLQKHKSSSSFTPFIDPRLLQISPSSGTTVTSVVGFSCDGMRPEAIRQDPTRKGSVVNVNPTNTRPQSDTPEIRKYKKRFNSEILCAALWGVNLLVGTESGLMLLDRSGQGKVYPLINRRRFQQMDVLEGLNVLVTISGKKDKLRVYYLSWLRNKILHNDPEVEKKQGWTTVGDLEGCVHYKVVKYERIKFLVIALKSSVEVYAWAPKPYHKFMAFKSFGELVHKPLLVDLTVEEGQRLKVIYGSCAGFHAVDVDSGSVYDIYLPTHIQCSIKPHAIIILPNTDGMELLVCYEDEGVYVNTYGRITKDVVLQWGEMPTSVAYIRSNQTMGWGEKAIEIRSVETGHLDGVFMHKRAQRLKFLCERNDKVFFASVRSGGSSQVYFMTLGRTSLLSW
Chain of Serine/threonine-protein kinase PAK 5 (Homo sapiens) (Q9P286 whole entry, looked up): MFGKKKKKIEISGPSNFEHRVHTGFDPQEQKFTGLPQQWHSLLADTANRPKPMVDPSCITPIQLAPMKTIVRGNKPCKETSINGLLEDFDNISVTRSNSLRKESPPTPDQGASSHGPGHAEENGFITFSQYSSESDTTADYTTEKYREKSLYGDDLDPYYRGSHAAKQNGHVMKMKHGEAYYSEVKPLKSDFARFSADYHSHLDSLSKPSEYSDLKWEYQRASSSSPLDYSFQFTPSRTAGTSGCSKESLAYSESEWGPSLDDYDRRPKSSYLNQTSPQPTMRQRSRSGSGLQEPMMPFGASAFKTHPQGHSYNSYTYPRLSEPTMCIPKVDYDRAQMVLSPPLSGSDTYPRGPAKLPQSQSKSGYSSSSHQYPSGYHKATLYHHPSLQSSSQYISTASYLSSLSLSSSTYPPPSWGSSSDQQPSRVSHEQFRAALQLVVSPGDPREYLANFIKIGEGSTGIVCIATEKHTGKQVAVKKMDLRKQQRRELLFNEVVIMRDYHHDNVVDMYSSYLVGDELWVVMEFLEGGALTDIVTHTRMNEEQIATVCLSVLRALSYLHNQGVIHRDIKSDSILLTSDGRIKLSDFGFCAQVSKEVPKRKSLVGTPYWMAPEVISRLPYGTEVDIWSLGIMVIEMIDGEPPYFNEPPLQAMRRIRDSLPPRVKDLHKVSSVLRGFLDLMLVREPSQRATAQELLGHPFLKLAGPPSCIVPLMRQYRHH

The term inhibition denotes the relative decrease from the control value, in per cent. With `COc1ccc(-c2cc3c(N)ncnc3o2)cc1`, the inhibition was 9.41% in [1]; -0.07% in [2]; 1.35% in [3]; 1.42% in assay [4]; 6.5% in assay [5]; -2% in [6]. Further, the inhibition is -0.96% in [7]; -3.02% in [8]; -0.72% in assay [9]; 1.44% in [10]; 0.97% in assay [11]; -2.64% in assay [12]. The inhibition is -0.27% in assay [13]; -2.02% in assay [14]; -0.84% in assay [15]; -1.87% in assay [16]; -1.01% in assay [17]; -1.3% in [18]. Moreover, the inhibition was -1.65% in [19] and -8.16% in assay [20].
In the case of `CN1CCC(n2cnc(-c3ccc(F)cc3)c2-c2ccnc(Nc3ccccc3)n2)CC1`, the inhibition in [1] is 41.2%; in assay [2] it was 3.25%; in assay [3], 4.26%; in [4] it was 8.59%; in assay [5], 41.2%; in assay [6], 3.25%. In addition, the inhibition in [7] amounted to 6.2%; in assay [8], 1.1%; in [9], 3.6%; in [10] it was 0.76%; in assay [11], 5.17%; in assay [12] it was 1.24%. Besides, the inhibition in assay [13] is 4.02%; in assay [14], 0.86%; in assay [15] it was -0.38%; in assay [16], 2.18%; in assay [17], 2.38%; in assay [18] it was -3.93%. Moreover, the inhibition in assay [19] was 4.44%; in [20], -9.85%.
As for `COc1ccc2c(-c3ccnc(Nc4cccc(OC(F)(F)F)c4)n3)cnn2n1`, the inhibition in assay [1] was 11.5%; in [2] it was 6.37%; in [3], 6.2%; in assay [4], 5.92%; in assay [5] it was 10.5%; in assay [6] it was 8.73%. In addition, the inhibition is 9.62% in [7]; 9.08% in assay [8]; 9.55% in assay [9]; -1.2% in assay [10]; -3.1% in assay [11]; 8.76% in assay [12]. Further, the inhibition came out at 7.47% in assay [13]; 4.37% in assay [14]; 2.6% in assay [15]; 5.69% in assay [16]; 5.05% in [17]; 8.06% in [18]. The inhibition in assay [19] is 5.84%; in [20], 5.76%.
For `Fc1ccc(-c2nn3ncccc3c2-c2ccnc(Nc3ccc4c(c3)OCCO4)n2)cc1`, the inhibition amounted to 73.2% in assay [1]; 5.8% in [2]; 11.7% in assay [3]; 16.4% in [4]; 65.2% in [5]; 3.27% in assay [6]. Moreover, the inhibition in [7] is 5.1%; in [8] it was 3.68%; in assay [9] it was 3.21%; in [10], -0.01%; in [11] it was 7.97%; in [12], 5.7%. Further, the inhibition was 9.76% in [13]; 1.46% in assay [14]; 2.5% in [15]; 4.83% in [16]; 4.47% in [17]; -1.83% in assay [18]. In addition, the values for the inhibition in assay [19] and in assay [20] were -2.83% and -0.14%, respectively.
On to `O=S(=O)(CCNCc1ccc(-c2ccc3ncnc(Nc4ccc(OCc5cccc(F)c5)c(Cl)c4)c3c2)o1)c1ccccc1`, for which the inhibition was 10.8% in assay [1]; 6.48% in [2]; 5.62% in [3]; 5.49% in assay [4]; 5.63% in [5]; 4.83% in [6]. Further, the inhibition in assay [7] was 7.44%; in assay [8], 8.36%; in [9], 9.44%; in assay [10] it was -1.43%; in assay [11], -0.49%; in assay [12] it was 10%. For the same compound, the inhibition in assay [13] worked out at 7.19%; in assay [14], 2.7%; in assay [15], 3.71%; in assay [16], 6.62%; in assay [17], 5.75%; in assay [18] it was 4.32%. For the same compound, the figures for the inhibition in assay [19] and in [20] were 5.17% and 0.2%, respectively.
`CCn1c(-c2nonc2N)nc2c(C#CC(C)(C)O)nc(OC[C@H](N)c3ccccc3)cc21`: the inhibition stood at 35.1% in [1]; 2.26% in assay [2]; 4.39% in [3]; 6.18% in assay [4]; 21.1% in assay [5]; 7.92% in assay [6]. Besides, the inhibition in assay [7] is 42.7%; in assay [8], 9.64%; in assay [9] it was 42.4%; in [10] it was -0.06%; in assay [11], 28.1%; in [12] it was 1.29%. For the same compound, the inhibition in assay [13] amounted to 3.91%; in assay [14], 1.1%; in assay [15], 10.9%; in [16], 2.18%; in [17], 4.83%; in assay [18], 37.3%. Moreover, the figures for the inhibition in [19] and in assay [20] were 70.9% and 49.4%, respectively.
As for `CCOc1ccc2c(-c3ccnc(Nc4cccc(C(F)(F)F)c4)n3)cnn2n1`, the inhibition turned out to be 4.83% in assay [1]; 2.29% in assay [2]; 0.44% in assay [3]; 3.9% in assay [4]; 7.19% in [5]; 3.72% in [6]. The inhibition in assay [7] amounted to 3.98%; in assay [8] it was 5.61%; in assay [9] it was 6.48%; in [10] it was 0.02%; in assay [11], 0.13%; in assay [12] it was 4.57%. Further, the inhibition in [13] was 3.75%; in assay [14], -0.07%; in assay [15], -0.6%; in assay [16], 3.17%; in [17] it was 2.39%; in assay [18], 0.65%. Also, the values for the inhibition in [19] and in assay [20] were -0.74% and -3.86%, respectively.
